Screens from PubChem.
Compounds with a hit are over-represented: about 0.99% of the library has one in this group of screens.
AMA1-RON2 inh – AMA1-RON2 (P. falciparum) interaction inhibition. AlphaScreen AMA1-biotinylated RON2 peptide binding. Potency, µM (titrated, usually from 58.2 µM), without a hit: top-dose activity change, negative = inhibition, most hits filed as inhibitors. 360,000 tested, 0.2% active; active means well fitted curve in the direction sought with a large enough effect; inconclusive means small, poorly fitted or top-dose-only effect, or another doubt; inactive means no such curve, though single readings can be large; an effect the other way counts as inactive or inconclusive;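 further: potency means the concentration at half of the fitted maximal effect; 0% = vehicle wells and -100% = peptide control; nearly all actives have a fitted effect of over 45% in size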
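AMA1 (3D7) with his tag at 25 nM final met compounds first, then biotinylated RON2 peptide at 25 nM; detection used donor plus acceptor beads, 10 µg/mL apiece, read by AlphaScreen after 30 min at room temperature.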
AmpC inh no detg – blocks E. coli AmpC beta-lactamase in detergent-free assay; P00811; AmpC nitrocefin hydrolysis, absorbance 480 nm, 0.0001% Triton; Potency, µM (top dose mostly 57.1 µM), inactives show at the top dose activity change, negative = inhibition, actives largely listed as inhibitors; 330,000 tested, 0.52% active; AID 485341; active means well fitted curve in the direction sought with a large enough effect; inconclusive means small, poorly fitted or top-dose-only effect, or another doubt; inactive means no such curve, though single readings can be large; an effect the other way counts as inactive or inconclusive;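 further: potency means the concentration at half of the fitted maximal effect; plate controls were no compound for no effect and no enzyme for full effect; nearly all actives have a fitted effect of over 20% in size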
Target sequence (P00811 whole entry, looked up): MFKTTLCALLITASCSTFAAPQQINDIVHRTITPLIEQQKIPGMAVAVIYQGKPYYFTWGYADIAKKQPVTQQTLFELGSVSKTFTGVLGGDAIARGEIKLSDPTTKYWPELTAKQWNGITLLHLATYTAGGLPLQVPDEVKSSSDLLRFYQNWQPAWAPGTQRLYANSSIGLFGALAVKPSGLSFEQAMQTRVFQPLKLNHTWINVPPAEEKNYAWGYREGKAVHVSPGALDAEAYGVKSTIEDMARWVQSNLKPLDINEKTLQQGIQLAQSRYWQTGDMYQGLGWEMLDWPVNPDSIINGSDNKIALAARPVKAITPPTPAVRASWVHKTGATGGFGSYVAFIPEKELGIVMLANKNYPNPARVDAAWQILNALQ
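20 mM phosphate pH 7.0 + 0.01% (detergent screen) or 0.0001% Triton X-100; 5.3 nM AmpC reagent; cpd preinc 15 min RT; nitrocefin (800 uM stock) to start; A480 q20 s × 4 min; Activity was normalised to no-enzyme and no-compound control wells.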
NS1 function inh – blocks influenza NS1 protein function; 270,000 tested, 0.4% active; Potency, µM (titrated, usually from 46.1 µM), without a hit: at the top dose activity, positive = more growth; further: potency means the concentration at half of the fitted maximal effect; actives are rising curves; nearly all actives have a fitted effect of over 50% in size
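Growth recovery, yeast-based: influenza A NS1 expressed in S. cerevisiae causes slow growth, and suppressors are detected by OD600. The parent strain without NS1 is used as positive control.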
SARS PLpro yeast – inhibitors of SARS-CoV papain-like protease in yeast; S. cerevisiae expressing SARS-CoV PLpro, growth rescue; Potency, µM (doses to about 32.9 µM), for the others: at the top dose activity, positive = growth rescue, most hits filed as activators; 330,000 tested, 0.19% active; AID 485353; further: potency means the concentration at half of the fitted maximal effect; 0% is about no effect; nearly all actives have a fitted effect of over 55% in size
AmpC inh detg – blocks E. coli AmpC beta-lactamase in detergent assay | P00811 | AID 485294 | Potency, µM (titrated, usually from 114 µM), inactives show at the highest dose activity change, negative = inhibition, hits mostly inhibitors | 370,000 tested, 0.041% active | AmpC hydrolysis of nitrocefin, absorbance 480 nm, 0.01% Triton; active means well fitted curve in the direction sought with a large enough effect; inconclusive means small, poorly fitted or top-dose-only effect, or another doubt; inactive means no such curve, though single readings can be large; an effect the other way counts as inactive or inconclusive;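 further: potency means the concentration at half of the fitted maximal effect; 0% = no-compound wells and -100% = no-enzyme wells; nearly all actives have a fitted effect of over 25% in size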
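AmpC (5.3 nM in the dispensed reagent) in 20 mM phosphate pH 7.0 with 0.01% (detergent screen) or 0.0001% Triton X-100 was preincubated with compounds for 15 min at room temperature. Nitrocefin was then added from an 800 uM solution, and hydrolysis was followed at 480 nm.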
NS1 inh valid – influenza NS1 function inhibition validation. shares compounds with NS1 function inh. influenza NS1 function cell assay, 15-point titration. activity change, negative = inhibition, % at 32.9 µM. 1,400 tested, under 10 active. AID 492980; further: 0% is about no effect
PR8 titer – influenza NS1 inhibitors: inhibition of influenza A/PR/8/34 replication. shares compounds with NS1 function inh. MDCK infected influenza A/PR/8/34, virus titer TCID50; hits give low values. virus titer (log TCID50), log10 TCID50 at 5 µM. 95 tested, 30% active. AID 504647; call rule not given here
* hit, by the source's call; ? = inconclusive; · = no result given; [ ] = remark or other dose. Unless noted, the call rests on the fitted dose curve.

SMILES | AMA1-RON2 inh | AmpC inh no detg | NS1 function inh | SARS PLpro yeast | AmpC inh detg | NS1 inh valid | others
O=C(NCc1ccc2[nH]c3c(c2c1)CCCC3)c1ccc(S(=O)(=O)N2CCCCC2)cc1 | 7% | -25% | 5µM* | 2% | ? | 6
CCOC(=O)c1c(C)[nH]c(C(=O)/C(C#N)=C/c2ccc(OCC)cc2)c1C | -1% | -32% | 4µM* | 16% | -13% | -21
CN(C)c1ccc(NC(=O)CSCc2nc3c(nnn3Cc3ccc(F)cc3)c(=O)[nH]2)cc1 | 6% | -22% | 6.3µM* | 5% | -2% | -5 | PR8 titer=7.7
CN1CCc2cc(NC(=O)Nc3cccnc3)ccc21 | · | · | 25µM* | · | · | 0
COc1ccc(NC(=O)CC(C)=O)c(OC)c1 | 4% | 13% | 5% | -1% | -1% | ·
Cc1cccc(Nc2nnc(SC/C(O)=C(\C#N)c3nc4ccccc4[nH]3)s2)c1 | 96% | -22% | 13µM* | 1% | 4% | 11
Cc1cnn(-c2cc(N/N=C/c3ccc(F)cc3)ncn2)c1 | -6% | -7% | -4% | 0% | ? | ·
Cc1ccc(C(=O)CSc2nc(O)cc(=O)[nH]2)cc1C | -13% | -38% | 7.9µM* | 10% | ? | ?
COc1ccc2c(CNCc3cccs3)c(C(=O)O)n(Cc3cccc(F)c3)c2c1 | · | · | · | · | -6% | ·
CCN1CCN(c2nnc(-n3cccc3C(=O)NCc3ccccc3OC)s2)CC1 | · | · | · | · | 4% | ·
Nc1nc(SCc2ccc(Cl)c(Cl)c2)n[nH]1 | -9% | -10% | -38% | 0% | -15% | ·
O=C(c1ccc2c(=O)n(CCc3ccccc3)c(=O)[nH]c2c1)N1CCN(c2ccc(Cl)cc2)CC1 | · | · | · | · | 14% | ·
COc1cc(NC(=O)COC(=O)c2cc(S(=O)(=O)N3CCCCC3)ccc2Cl)c(C)cc1[N+](=O)[O-] | -13% | -20% | 14µM* | 2% | -4% | 10 | PR8 titer=8.3
COc1ccccc1C(=O)NCCn1cc(SCC(=O)Nc2nnc(C)s2)c2ccccc21 | -25% | 53% | 13µM* | 5% | 5% | 11
CC1=C(c2ccc(C)c(C)c2)S(=O)(=O)N=C1N1CCC(C(=O)N2CCCCC2)CC1 | · | · | · | · | -5% | ·
CCOC(=O)c1ccc(N2C(=O)c3[nH]nc(-c4ccc(C)cc4)c3C2c2cccs2)cc1 (stereo not given) | · | · | · | · | -5% | ·
Cc1ccc(Cn2nnc3c(=O)[nH]c(C4CCN(S(=O)(=O)c5ccc(F)cc5)CC4)nc32)cc1 | -4% | 9% | 13µM* | 19% | ? | 4
Cc1ccc(S(=O)(=O)N2CCC(=O)N(C(COCc3ccc(Cl)cc3Cl)Cc3ccccc3)CC2)cc1 (stereo not given) | -1% | 2% | ? | 1% | -5% | -4 | PR8 titer=7.5*
COC(=O)c1[nH]c2ccc(C)cc2c1NS(=O)(=O)c1ccc(F)c(C)c1 | 0% | 13% | 1.8µM* | 1% | 9% | -39
CC1(c2ccc(Cl)cc2)NC(=O)N(CC(=O)NCCC2=CCCCC2)C1=O (stereo not given) | 5% | -4% | · | 3% | ? | ·
Cc1cc(C(=O)N[C@@H](c2ccccc2)[C@]2(C)C[C@H]2[C@@H](C)C(=O)Nc2ccc3ccccc3c2)no1 | -2% | -3% | 11µM* | ? | -12% | 12
Cc1ccc(CNC(=O)c2cc3cc(C)ccc3n2C)cc1 | · | · | · | · | 19% | ·
COc1ccccc1/C=C1\CCCC2=C1Nc1nnnn1C2c1ccccc1OC (stereo not given) | -7% | -57% | ? | 15% | -8% | ? | PR8 titer=8.5
CCOC(=O)Cn1c(=O)n(-c2ccc(Cl)cc2)c2nc(-c3ccc(Cl)cc3)nc(C(N)=O)c21 | · | · | · | · | 1% | ·
COc1cccc(CNC(=O)c2cc(C)nc3c2c(C)nn3-c2ccc(C)cc2)c1 | · | · | · | · | 11% | ·
SMILES | AMA1-RON2 inh | AmpC inh no detg | NS1 function inh | SARS PLpro yeast | AmpC inh detg | NS1 inh valid | others
COC(=O)C1=C(C)N2C(=O)CSC2=NC1c1ccc2c(c1)OCO2 (stereo not given) | -4% | -14% | 13µM* | -7% | -4% | 31
COc1ccc(-c2nc(CS(=O)(=O)CC(=O)Nc3ccc(Cl)cc3)c(C)o2)cc1 | -2% | 4µM* | -31% | -5% | -3% | ·
CN(C)c1ccc(CNc2nc(-c3ccco3)nn2S(C)(=O)=O)cc1 | · | · | · | · | 3% | ·
O=C(O)CSc1nnc(-c2cc3ccccc3o2)n1-c1ccccc1 | 7% | -23% | ? | 11% | ? | 3
CCC(CC)NCc1ccc(OC)cc1OC | -6% | 2% | ? | 3% | ? | -13
C=CCNc1nc(NCCOC)c2sc(-c3ccccc3)cc2n1 | -5% | · | · | · | · | ·
Cc1cc(N2CCOCC2)nc2ccc(NC(=O)CCC(=O)N3CCC(C)CC3)cc12 | 6% | 0% | 5.6µM* | -1% | 9% | ?
Cc1ccc(N2CCN(C(=O)CCc3c(C)nc4ncnn4c3C)CC2)c(C)c1 | · | · | · | · | 21% | ·
O=C(c1cccc([N+](=O)[O-])c1)N1c2nc(-c3ccco3)nn2C2(CCCCC2)[C@@H]2CCCC[C@@H]21 | · | · | · | · | 1% | ·
CN(C)N1C(N)=C(C#N)C(c2cccc3ccccc23)C2=C1CC(c1ccccc1)CC2=O (stereo not given) | 29% | -12% | 22µM* | 0% | -11% | -1
O=C(NCCc1ccccc1)c1cc(Sc2ccc(F)cc2F)nc2ccccc12 | · | · | · | · | 11% | ·
O=C(C=Cc1ccco1)c1ccc([N+](=O)[O-])cc1 | -20% | · | · | · | · | ·
O=C(c1ccc(Cl)cc1)N1CCC(c2nc3ccccc3o2)CC1 | · | · | · | · | -3% | ·
COc1ccc(NC(=O)CN2C(=O)CCn3nc(-c4cccn4C)cc32)cc1Cl | · | · | · | · | 5% | ·
Cc1ccc2nc(NC(=O)C3CCN(S(=O)(=O)c4cccs4)CC3)sc2c1 | -12% | -22% | -31% | -19% | 6% | ·
O=C(O)c1cccc([As]=[As]c2cccc(C(=O)O)c2)c1 (stereo not given) | · | · | 2% | · | · | ·
